TGFb SMAD3 inh = qHTS for Inhibitors of TGF-b; HepG2 CAGA-GFP TGF-b/SMAD3 reporter, GFP fluorescence, 18 h; TGF-beta stimulated, 500 pg/mL final; Potency, µM (series often up to 46.1 µM), for the others: top-dose activity, negative = inhibition, most hits filed as inhibitors; AID 588855, 2011; 410,000 compounds, 1.2% hits; note: potency is the fitted concentration of half-maximal effect; % is set by controls: 0 for no effect and ±100 for the full control effect; nearly all actives have a fitted effect of over 65% in size
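Cell-based qHTS in HEPG2 carrying a CAGA-GFP Smad reporter; compounds added before 500 pg/mL final TGF-beta, 18 h incubation at 37 degrees C, GFP fluorescence quantified per cell by imaging cytometry.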
HepG2 viability = qHTS for Inhibitors of TGF-b: Cytotox Counterscreen. HepG2 CAGA-GFP viability, ATP luminescence, 18 h. Potency, µM (doses to about 46.1 µM), without a hit: at the top dose activity change, negative = cytotoxicity, actives largely listed as cytotoxic. 410,000 compounds, 0.76% hits. AID 588856, 2011; note: potency is the fitted concentration of half-maximal effect
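HepG2 CAGA-GFP cells (1000/well, DMEM with 1% FBS) received compound, then TGF-beta at 500 pg/mL final, and were incubated 18 hours at 37 degrees C. Viability was read by CellTiter-Glo luminescence. Media-only wells were set as complete cell-killing and DMSO as no toxicity.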
HT1080 IDH1KD tx = qHTS for induction of synthetic lethality in tumor cells producing 2HG: qHTS for the HT-1080-IDH1KD cell line; HT-1080 IDH1 knockdown viability, ATP luminescence, 48 h; Potency, µM (series often up to 46.1 µM), for the others: at the highest dose activity, negative = toxicity, hits mostly cytotoxic; 360,000 compounds, 2% hits; AID 686971, 2013;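 note: potency is the fitted concentration of half-maximal effect; 0% = DMSO wells and -100% = cell-free medium wells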
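CellTiter-Glo luminescence after 48 h compound exposure at 37 degrees C of IDH1-knockdown HT-1080 cells in 5% FBS RPMI. %Activity scaled between DMSO wells and cell-free media wells, with curves fitted and assigned curve classes.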
IL1B secr inh = qHTS for Inhibitors of Inflammasome Signaling: IL-1-beta AlphaLISA Primary Screen; THP-1 LPS/ATP IL-1B secretion, AlphaLISA, 16 h; stronger effect = lower value; activity change, % at 57.5 µM; 360,000 compounds, 4.7% hits; in the data active = activity change below about -50%; inconclusive = mostly about -30% to -49%; note: % is set by controls: 0 for no effect and ±100 for the full control effect
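Secreted IL-1B measured by AlphaLISA bead assay after 16 h compound exposure of THP-1 cells; compounds (final up to 57.5 uM) added 1 h before LPS (250 ng/mL) and ATP (1.25 mM) stimulation; lower signal means less secretion.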
Giardia killer = Small Molecules that selectively kill Giardia lamblia: qHTS; 340,000 compounds, 0.15% hits; AID 540267, 2011; Giardia lamblia trophozoite viability; activity change, % at 7.66 µM, hits read low; in the data active = activity change below about -80%; inconclusive = between about -30% and that limit;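 note: parasites exposed to compound for two days anaerobically before the ATP read; % is set by controls: 0 for no effect and ±100 for the full control effect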
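ATP-content bioluminescence gauges trophozoite survival. Cells (100/well) receive compound and incubate anaerobically for 48 hrs at 37 deg C; detection reagent follows for 15-30 min at room temperature.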
HT1080-NT tox = qHTS for induction of synthetic lethality in tumor cells producing 2HG: qHTS for the HT-1080-NT fibrosarcoma cell line | Potency, µM (titrated, usually from 46.1 µM), without a hit: top-dose activity, negative = less viability, hits mostly cytotoxic | HT-1080-NT fibrosarcoma viability, CellTiter-Glo ATP luminescence, 48 h | 360,000 compounds, 1.6% hits;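 note: NT is the 2HG producing partner of a matched IDH1 knockdown line; potency is the fitted concentration of half-maximal effect; 0% = DMSO-treated cells and -100% = media-only wells without cells; nearly all actives have a fitted effect of over 55% in size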
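A 48-hour cytotoxicity screen used HT-1080-NT cells plated 2 hours before compound delivery. ATP-based CellTiter-Glo luminescence measured viability, normalized to DMSO and no-cell controls.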
* marks the source's active call; other numbers are inactive results; [ ] = another dose, or the depositor's remark. An excerpt weighted towards active compounds, which were near 6.5% of everything screened. Unless noted, calls come from the whole dose curve; as a rule, active = well fitted curve in the direction sought with a large enough effect; inconclusive = small, poorly fitted or top-dose-only effect, or another doubt; inactive = no such curve, though single readings can be large; an effect the other way counts as inactive or inconclusive.

Screening Nc1nc2c(ncn2C2C[C@H](O)[C@@H](CO)O2)c(=O)[nH]1 (stereo partly specified) returned TGFb SMAD3 inh 3%, HepG2 viability 4%, HT1080 IDH1KD tx inconclusive, IL1B secr inh 10, Giardia killer 8 and HT1080-NT tox inconclusive.
`CSc1nc(N)nc(SCCS(=O)(=O)c2ccc(Cl)cc2)c1C#N` gave TGFb SMAD3 inh inconclusive, HepG2 viability 0%, HT1080 IDH1KD tx 11µM*, IL1B secr inh inconclusive, Giardia killer 3 and HT1080-NT tox inconclusive.
Cc1cccc(C(=O)Nc2nc3c(s2)CCCC3)c1 was read as TGFb SMAD3 inh inconclusive and HepG2 viability -12%.
Screening O=C(CNC1CCCCC1)NN=C(c1ccccc1)c1ccccc1 returned TGFb SMAD3 inh 2%, HepG2 viability -26%, HT1080 IDH1KD tx -6%, IL1B secr inh -64*, Giardia killer 20 and HT1080-NT tox -1%.
For CCCN1C2CCCC1CC(NC(=O)c1ccccc1OC)C2 (stereo unspecified) the results were TGFb SMAD3 inh -16%, HepG2 viability -18%, HT1080 IDH1KD tx 21%, IL1B secr inh -13, Giardia killer -3 and HT1080-NT tox 1%.
CC(C)c1ccc(CC(=O)N2CCC2(C)C(=O)NCCC#N)cc1 (stereo unspecified) was read as TGFb SMAD3 inh 11%, HepG2 viability -10%, HT1080 IDH1KD tx 5%, IL1B secr inh 0 and HT1080-NT tox 12%.
Screening COc1cc2c(cc1OC)/C(=C/C(=O)c1cccc([N+](=O)[O-])c1)NCC2 returned TGFb SMAD3 inh -10%, HepG2 viability -17%, HT1080 IDH1KD tx -11%, IL1B secr inh -60*, Giardia killer inconclusive and HT1080-NT tox 1%.
`Cc1ccc(CN2CCN(CCCn3cnc4c(OCc5ccccc5)ncnc43)CC2)cc1` gave TGFb SMAD3 inh inconclusive, HepG2 viability -35%, HT1080 IDH1KD tx -20%, IL1B secr inh -54*, Giardia killer -10 and HT1080-NT tox -4%.
Screening C=CCOc1ccc(C=CC(=O)c2c(O)c(OC)c(OC)c(OC)c2OC)cc1 returned TGFb SMAD3 inh -12%, HepG2 viability -28%, HT1080 IDH1KD tx -19%, IL1B secr inh -102*, Giardia killer 8 and HT1080-NT tox -17%.
Cc1ccc(NC(=O)c2cccc(OCc3c(C)noc3C)c2)c(C)c1 was read as TGFb SMAD3 inh -17%, HepG2 viability -4%, HT1080 IDH1KD tx -13%, IL1B secr inh -14, Giardia killer 1 and HT1080-NT tox -11%.
For CCN(CC)CCN(C(=O)c1ccc2ccccc2c1)c1nc2cc3c(cc2s1)OCO3 the results were TGFb SMAD3 inh 12%, HepG2 viability -14%, HT1080 IDH1KD tx -6%, IL1B secr inh inconclusive, Giardia killer 28 and HT1080-NT tox -15%.
For Cc1ccc(C)c(Cn2nnc3c(=O)[nH]c(C4CCN(S(=O)(=O)c5ccc(S(=O)(=O)NC6CC6)cc5)CC4)nc32)c1 the results were TGFb SMAD3 inh inconclusive, HepG2 viability -19%, HT1080 IDH1KD tx inconclusive, IL1B secr inh -54*, Giardia killer 5 and HT1080-NT tox inconclusive.
Screening Cc1ccc(Cn2cnc3ccccc32)cc1 returned TGFb SMAD3 inh -27%, HepG2 viability -22%, HT1080 IDH1KD tx inconclusive, IL1B secr inh -54*, Giardia killer -1 and HT1080-NT tox -25%.
For CC(C)Nc1nc(Cl)nc(N(C#N)CN2C(=O)c3ccccc3C2=O)n1 the results were TGFb SMAD3 inh 0%, HepG2 viability -11%, HT1080 IDH1KD tx 18µM*, IL1B secr inh -99*, Giardia killer 37 and HT1080-NT tox inconclusive.
Screening COc1ccc(Cl)cc1NC(=O)CN1CCCCCC1 returned TGFb SMAD3 inh 13%, HepG2 viability -1%, HT1080 IDH1KD tx -3%, IL1B secr inh 0, Giardia killer 18 and HT1080-NT tox -2%.
For CN(CC(=O)Nc1ccc(Cl)c(C(F)(F)F)c1)C(=O)Cc1ccsc1 the results were TGFb SMAD3 inh -1%, HepG2 viability -18%, HT1080 IDH1KD tx -12%, IL1B secr inh -89*, Giardia killer -8 and HT1080-NT tox -27%.
Screening O=C(c1ccccc1)C1CCN(C(=O)c2ccc(Cl)cc2)CC1 returned TGFb SMAD3 inh inconclusive, HepG2 viability -33%, HT1080 IDH1KD tx -5%, IL1B secr inh -26, Giardia killer 5 and HT1080-NT tox 0%.
For CC(C)N(C(=O)[C@H]1CC(CC(=O)NCCCN(C)C)C(=O)N2CCc3c([nH]c4ccccc34)[C@]12C)C(C)C (stereo partly specified) the results were TGFb SMAD3 inh 4%, HepG2 viability 5%, HT1080 IDH1KD tx -4%, IL1B secr inh -17, Giardia killer -18 and HT1080-NT tox -4%.
For COc1ccc(-c2csc(NC(=O)C3CSC4(C)CCC(=O)N34)n2)cc1 (stereo unspecified) the results were TGFb SMAD3 inh 1%, HepG2 viability 0%, HT1080 IDH1KD tx 5%, IL1B secr inh 11, Giardia killer -28 and HT1080-NT tox 10%.
Screening COc1ccccc1-c1cc(C(=O)NN)[nH]n1 returned TGFb SMAD3 inh 25%, HepG2 viability 7%, HT1080 IDH1KD tx 13µM*, IL1B secr inh 14, Giardia killer -15 and HT1080-NT tox 21µM*.
For CCCNC(=S)NC1CC2CCCC(C1)N2Cc1ccccc1OC (stereo unspecified) the results were TGFb SMAD3 inh 1%, HepG2 viability -24%, HT1080 IDH1KD tx 6%, IL1B secr inh -5 and HT1080-NT tox -3%.
CCn1nc([N+](=O)[O-])c2c(-c3nc4ccccc4o3)c(N)n(CCCOC)c2c1=O was read as TGFb SMAD3 inh 0%, HepG2 viability 15%, HT1080 IDH1KD tx -21%, IL1B secr inh 40, Giardia killer -14 and HT1080-NT tox -11%.
For CNc1ccc(Oc2c(F)c(F)nc(F)c2F)cc1 the results were TGFb SMAD3 inh -21%, HepG2 viability -9%, HT1080 IDH1KD tx 7%, IL1B secr inh -20, Giardia killer 7 and HT1080-NT tox 5%.
`COc1cccc2c1C(=O)c1c(O)c3c(c(O)c1C2=O)CC(O)(C(=O)CO)CC3OC1CC(N(C)C)C(O)C(C)O1` (stereo unspecified) gave TGFb SMAD3 inh 0.79µM*, HepG2 viability 2%, HT1080 IDH1KD tx 0.41µM*, IL1B secr inh -100*, Giardia killer -4 and HT1080-NT tox inconclusive.
Cc1ccc(CN2C(=O)C(=O)c3cc(C)ccc32)cc1 was read as TGFb SMAD3 inh inconclusive, HepG2 viability -14%, HT1080 IDH1KD tx -10%, IL1B secr inh 84, Giardia killer 4 and HT1080-NT tox -5%.
